Measured values from PubChem BioAssay.
Calls of active or inactive are those of the source.

Assays:
[1] = test system: Plasmodium falciparum Sir2 (PF13_0152, Sir2A); assay: Plasmodium falciparum Sir2A binding compounds – biochemical, small-molecule microarray, 635 nm fluorescence, primary screen (AID 1098); conditions: fluorescence 635 nm, higher = more signal;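 further: score merges spot fluorescence intensity with its signal-to-noise ratio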
[2] = probe aDKK1 binding to arrayed compounds – biochemical, biotinylated probe, 635/667 nm fluorescence, primary screen (AID 1099); conditions: small-molecule microarray, higher = more signal;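 further: score merges 667nm spot fluorescence with signal to noise across triplicate slides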
[3] = probe aCHRDL2 binding to arrayed compounds – biochemical, biotinylated probe, 635/667 nm fluorescence, primary screen (AID 1100); conditions: small-molecule microarray, higher = more signal
[4] = change in splice reporter luminescence, either direction, cell-based, HEK293, spliceosome inhibition project, primary screen (AID 1101); conditions: HEK293 splicing luciferase reporter, 24 h, higher = more signal, called active from +8 up or from −8 down;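 further: HEK293 cells carrying a splicing-competent luciferase reporter gene; test concentration not given here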
[5] = target: Fibroblast growth factor 10 (Homo sapiens) (UniProt O15520); assay: compounds binding fibroblast growth factor 10 – biochemical, small-molecule microarray, 635 nm fluorescence, primary screen (AID 1102); conditions: FGF10 binding, fluorescence 635 nm, higher = more signal
Sequence of Fibroblast growth factor 10 (Homo sapiens) (O15520 whole entry, looked up): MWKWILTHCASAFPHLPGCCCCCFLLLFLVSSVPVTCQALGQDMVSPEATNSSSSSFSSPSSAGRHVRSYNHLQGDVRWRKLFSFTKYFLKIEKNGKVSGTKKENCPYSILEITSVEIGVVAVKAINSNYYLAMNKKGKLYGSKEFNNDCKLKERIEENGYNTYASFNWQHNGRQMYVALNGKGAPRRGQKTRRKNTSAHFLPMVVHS

[6] = test system: glycogen synthase kinase-3 (GSK3A per assay name; protocol says GSK3B); assay: compounds binding glycogen synthase kinase-3 – biochemical, small-molecule microarray, 635 nm fluorescence, GSK3A, primary screen (AID 1103); conditions: fluorescence 635 nm, higher = more signal; further: the record names both GSK3A and GSK3B
[7] = target: Epidermal growth factor receptor (Homo sapiens) (UniProt P00533); assay: compounds binding epidermal growth factor receptor – biochemical, small-molecule microarray, 635 nm fluorescence, primary screen (AID 1104); conditions: EGFR binding, higher = more signal;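 further: score merges 667 nm emission intensity with spot signal to noise over triplicate slides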
Sequence of Epidermal growth factor receptor (Homo sapiens) (P00533 whole entry, looked up): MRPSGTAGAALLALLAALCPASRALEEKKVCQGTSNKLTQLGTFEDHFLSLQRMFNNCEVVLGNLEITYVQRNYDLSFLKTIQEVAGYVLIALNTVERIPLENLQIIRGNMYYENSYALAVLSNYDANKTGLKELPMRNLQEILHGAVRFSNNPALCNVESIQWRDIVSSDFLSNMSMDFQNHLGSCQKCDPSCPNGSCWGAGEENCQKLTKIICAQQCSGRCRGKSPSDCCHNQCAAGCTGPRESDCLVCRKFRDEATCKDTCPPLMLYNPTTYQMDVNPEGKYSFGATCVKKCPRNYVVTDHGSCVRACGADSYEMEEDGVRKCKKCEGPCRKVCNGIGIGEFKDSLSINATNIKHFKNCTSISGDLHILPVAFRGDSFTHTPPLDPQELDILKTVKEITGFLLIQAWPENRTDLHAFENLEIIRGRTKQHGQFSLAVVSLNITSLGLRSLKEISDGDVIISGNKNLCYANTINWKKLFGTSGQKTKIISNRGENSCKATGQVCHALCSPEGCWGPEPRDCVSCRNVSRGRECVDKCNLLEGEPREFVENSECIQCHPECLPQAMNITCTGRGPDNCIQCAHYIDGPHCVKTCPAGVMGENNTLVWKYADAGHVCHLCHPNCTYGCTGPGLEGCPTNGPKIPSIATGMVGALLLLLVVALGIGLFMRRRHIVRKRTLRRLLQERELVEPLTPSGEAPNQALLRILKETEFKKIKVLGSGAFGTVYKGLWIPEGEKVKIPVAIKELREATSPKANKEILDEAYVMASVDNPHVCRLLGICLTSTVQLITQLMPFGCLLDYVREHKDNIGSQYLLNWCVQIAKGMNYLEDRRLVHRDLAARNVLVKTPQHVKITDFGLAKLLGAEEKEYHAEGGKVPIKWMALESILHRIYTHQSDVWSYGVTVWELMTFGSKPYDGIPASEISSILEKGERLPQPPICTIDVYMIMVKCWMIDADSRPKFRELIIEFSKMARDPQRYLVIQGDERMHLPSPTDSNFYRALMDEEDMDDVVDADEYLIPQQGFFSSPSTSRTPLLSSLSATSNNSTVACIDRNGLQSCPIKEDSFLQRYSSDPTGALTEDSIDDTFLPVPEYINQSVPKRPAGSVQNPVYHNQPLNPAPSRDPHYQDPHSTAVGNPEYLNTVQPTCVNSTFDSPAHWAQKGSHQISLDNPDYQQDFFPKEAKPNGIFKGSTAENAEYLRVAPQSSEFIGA

[8] = target: Follistatin-related protein 3 (Homo sapiens) (UniProt O95633); assay: compounds binding follistatin-related protein 3 – biochemical, small-molecule microarray, 635 nm fluorescence, primary screen (AID 1105); conditions: FSTL3 binding, higher = more signal;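 further: score merges emission near 667 nm and signal to noise per printed spot across three slides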
Sequence of Follistatin-related protein 3 (Homo sapiens) (O95633 whole entry, looked up): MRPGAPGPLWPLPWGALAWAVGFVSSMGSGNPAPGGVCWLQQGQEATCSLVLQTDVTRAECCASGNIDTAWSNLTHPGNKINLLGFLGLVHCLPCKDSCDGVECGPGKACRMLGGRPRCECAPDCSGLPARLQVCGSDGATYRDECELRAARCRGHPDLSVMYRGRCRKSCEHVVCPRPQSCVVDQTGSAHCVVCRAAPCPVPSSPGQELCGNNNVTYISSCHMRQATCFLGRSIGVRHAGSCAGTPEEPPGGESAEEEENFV

[9] = target: Dickkopf-related protein 1 (Homo sapiens) (UniProt O94907); assay: small molecules binding DKK1 protein – biochemical, small-molecule microarray, 635 nm fluorescence scan, primary screen (AID 1106); conditions: higher = more signal;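 further: score merges emission near 667 nm with signal to noise over three replicate slides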
Sequence of Dickkopf-related protein 1 (Homo sapiens) (O94907 whole entry, looked up): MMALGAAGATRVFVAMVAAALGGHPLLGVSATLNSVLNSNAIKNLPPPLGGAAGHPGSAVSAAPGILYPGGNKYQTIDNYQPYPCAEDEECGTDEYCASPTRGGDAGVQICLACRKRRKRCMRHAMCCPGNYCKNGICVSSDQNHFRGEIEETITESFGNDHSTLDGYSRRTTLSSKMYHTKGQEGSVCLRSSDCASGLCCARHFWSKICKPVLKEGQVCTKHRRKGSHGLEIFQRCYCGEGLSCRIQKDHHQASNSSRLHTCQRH

[10] = test system: Inhibin beta A chain (activin A); assay: small molecules binding activin A – biochemical, small-molecule microarray, 635 nm fluorescence scan, primary screen (AID 1107); conditions: INHBA, higher = more signal;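 further: mouse activin A protein probed at 4.33 µg/mL on printed slides; score merges bound-protein fluorescence near 667 nm with spot signal-to-noise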
[11] = test system: Human papillomavirus type 1a protein E7 (residues 44-93); assay: small molecules binding HPV E7 44-93 – biochemical, small-molecule microarray, residues 44-93, 635 nm fluorescence, primary screen (AID 1108); conditions: fluorescence 635 nm, higher = more signal;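 further: E7 fragment applied at 1 µg/mL in TBST for 1 h at 4 C; score combines spot fluorescence with its signal to noise ratio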
[12] = hepatitis C replication reporter changes, two-sided – Huh7 cells, luciferase reporter, HCV replication inhibitor project, primary screen (AID 1109); conditions: Huh7 HCV replicon luciferase reporter, 48 h; higher = more signal;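 further: huh7 hepatoma cells harbouring a luciferase neomycin HCV replicon reporter; luciferase luminescence as measure of HCV replicon replication; test concentration not given here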
[13] = target: Left-right determination factor 2 (Homo sapiens) (UniProt O00292); assay: small molecules binding LEFTY2 protein – biochemical, small-molecule microarray, 635 nm fluorescence scan, primary screen (AID 1110); conditions: higher = more signal
Sequence of Left-right determination factor 2 (Homo sapiens) (O00292 whole entry, looked up): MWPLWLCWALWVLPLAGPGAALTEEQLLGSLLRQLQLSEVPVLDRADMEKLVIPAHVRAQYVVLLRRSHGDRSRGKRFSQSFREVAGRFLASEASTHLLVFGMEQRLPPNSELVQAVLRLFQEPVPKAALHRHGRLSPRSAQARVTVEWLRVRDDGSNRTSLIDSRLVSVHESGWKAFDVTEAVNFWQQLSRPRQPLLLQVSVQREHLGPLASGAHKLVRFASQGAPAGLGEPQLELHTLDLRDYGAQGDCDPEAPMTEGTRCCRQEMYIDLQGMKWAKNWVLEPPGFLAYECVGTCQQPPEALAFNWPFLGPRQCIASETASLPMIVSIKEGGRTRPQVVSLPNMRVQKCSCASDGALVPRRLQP

[14] = target: Calmodulin-1 (Homo sapiens) (UniProt P0DP23); assay: small molecules binding calmodulin-1 with EGTA – biochemical, small-molecule microarray, Cy5-labelled CALM1, profiling panel (AID 1111); conditions: Cy5-CALM1 binding fluorescence, higher = more signal;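 further: labelled calmodulin applied in Tris saline Tween buffer holding calcium plus EGTA and DTT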
[15] = target: Calmodulin-1 (Homo sapiens) (UniProt P0DP23); assay: small molecules binding Ca-loaded calmodulin-1 – biochemical, small-molecule microarray, Cy5-labelled CALM1, plus calcium, artefact control for SMM control-protein annotation, profiling panel (AID 1112); conditions: Cy5-CALM1 binding fluorescence, higher = more signal;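 further: score merges spot fluorescence with signal to noise from triplicate slides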
[16] = probe aWnt5a binding to arrayed compounds – biochemical, biotinylated probe, 635/667 nm fluorescence, primary screen (AID 1113); conditions: small-molecule microarray, higher = more signal;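 further: score merges 667 nm fluorescence intensity with signal-to-noise per printed feature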
[17] = probe aShh binding to arrayed compounds – biochemical, biotinylated probe, 635/667 nm fluorescence, primary screen (AID 1114); conditions: small-molecule microarray, higher = more signal;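 further: probe is biotin-labelled aShh protein from a stem cell growth factor screen; measures binding of labelled protein to compounds printed on the slide; score merges feature fluorescence at 667 nm with signal-to-noise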
[18] = probe aNog binding to arrayed compounds – biochemical, biotinylated probe, 635/667 nm fluorescence, primary screen (AID 1115); conditions: small-molecule microarray, higher = more signal;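 further: probe is biotinylated aNog protein used at 0.15 µg/mL for 1 h at 4 C; z-score combines 667 nm fluorescence of each spot with its signal to noise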
[19] = target: Torsin-1A-interacting protein 1 (Homo sapiens) (UniProt Q5JTV8); assay: compound microarray binding of lysate hLAP1 – cell lysate, small-molecule microarray, COS7 lysate, 635/667 nm fluorescence, primary screen (AID 1116); conditions: 635 nm fluorescence, higher = more signal
Sequence of Torsin-1A-interacting protein 1 (Homo sapiens) (Q5JTV8 whole entry, looked up): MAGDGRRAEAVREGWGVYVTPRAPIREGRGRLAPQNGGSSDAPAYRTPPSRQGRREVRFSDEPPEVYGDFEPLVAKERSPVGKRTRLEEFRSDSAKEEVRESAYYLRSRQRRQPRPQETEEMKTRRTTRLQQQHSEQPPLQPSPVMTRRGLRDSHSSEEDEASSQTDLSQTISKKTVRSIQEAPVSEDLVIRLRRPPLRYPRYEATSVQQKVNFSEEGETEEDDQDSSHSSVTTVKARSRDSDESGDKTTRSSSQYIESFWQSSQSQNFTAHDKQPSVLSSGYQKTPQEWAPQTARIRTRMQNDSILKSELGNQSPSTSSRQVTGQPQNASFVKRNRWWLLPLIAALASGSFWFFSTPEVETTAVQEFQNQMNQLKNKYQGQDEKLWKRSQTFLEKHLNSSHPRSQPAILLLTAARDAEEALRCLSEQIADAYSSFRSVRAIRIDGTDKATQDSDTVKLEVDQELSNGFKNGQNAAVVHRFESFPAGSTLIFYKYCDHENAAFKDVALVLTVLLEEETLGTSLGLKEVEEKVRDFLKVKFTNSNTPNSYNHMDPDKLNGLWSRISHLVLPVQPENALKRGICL

[20] = target: Alpha-bungarotoxin (Bungarus multicinctus) (UniProt P60615); assay: compounds binding labelled alpha-BTX control protein – biochemical, small-molecule microarray, Alexa647 label, 635/667 nm fluorescence, artefact control for SMM control protein annotation, profiling panel (AID 1117); conditions: alpha-BTX-A647 binding fluorescence, higher = more signal
Sequence of Alpha-bungarotoxin (Bungarus multicinctus) (P60615 whole entry, looked up): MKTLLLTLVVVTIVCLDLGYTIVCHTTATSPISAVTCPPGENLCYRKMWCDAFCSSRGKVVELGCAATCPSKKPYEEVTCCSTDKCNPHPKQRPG

SMILES	composite z-score [1]	composite z-score [2]	composite z-score [3]	z-score [4]	composite z-score [5]	composite z-score [6]	composite z-score [7]	composite z-score [8]	composite z-score [9]	composite z-score [10]	composite z-score [11]	z-score [12]	composite z-score [13]	composite z-score [14]	composite z-score [15]	composite z-score [16]	composite z-score [17]	composite z-score [18]	composite z-score [19]	composite z-score [20]
CCC[C@@H]1C[C@@]1(CCC)[C@@H](NS(=O)(=O)c1cccc2cccnc12)c1ccc(Cl)cc1	-0.318	0.916	1.1	0.109 (inactive)	0.044	-0.594	-0.484	-0.445	-0.35	1.04	1.23	-1.38	-0.385	0.976	1.28	0.0839	0.426	1.1	0.731	0.6
C=C(CCCC)/C(=C/C[C@@H](OC(C)=O)c1ccc(OCCO)cc1)c1cnc2ccccc2c1	0.619	-0.12	0.149	-0.27 (inactive)	0.628	-0.174	0.401	1.12	0.698	1.53	1.13	-1.44	0.285	-0.276	-0.642	-0.0735	-0.214	-0.158	0.887	1.29
CC(C)C(=C=CC[C@@H](O)c1ccc(OCCO)cc1)C[C@@H](O)COCc1ccccc1	0.413	-0.133	-0.222	-1.97 (inactive)	1.23	0.099	-0.516	0.478	-0.198	0.992	0.702	-0.453	0.164	-0.774	-0.918	0.505	-0.0553	0.526	1.51	0.119
CC(C)=CCCC(C)=CC(O)C1C=CC2C(=O)N(C)C(=O)C2N1Nc1ccccc1 (stereo not given)	0.854	0.473	0.55	3.04 (inactive)	0.914	1.31	1.52	1.47	0.893	1.07	1.45	-2.28	0.457	1.99	0.73	0.0597	-0.0362	1.3	0.524	2.04
C=CCC(OC(C)=O)[C@@H]1[C@@H](N(Cc2ccc(-c3ccccc3)cc2)C(=O)c2ccc(-c3ccccc3)cc2)c2cc(OCCCO)ccc2N1C(=O)Cc1ccc2ccccc2c1 (stereo not given in full)	-0.316	-0.108	0.336	-0.412 (inactive)	-0.133	-0.0682	0.0825	0.394	0.0989	1.11	0.422	-0.4	0.0959	0.436	0.704	-0.0566	-0.345	0.221	0.359	0.0054
COCCOC(=O)N1C(=O)[C@@]2(c3cc(C#CCNC(N)=O)ccc31)[C@H](C(=O)N1CCN(c3ncccn3)CC1)[C@H]1C(=O)O[C@H](c3ccccc3)[C@H](c3ccccc3)N1[C@@H]2c1ccc(OCCO)cc1	1.08	0.223	0.329	-0.729 (inactive)	1.01	-0.0506	0.498	1.37	0.204	0.63	1.01	-0.801	0.188	0.392	0.0615	0.0031	-0.315	0.196	0.0481	1.82
COCCCNC(=O)[C@]1(CCC(=O)OC(C)(C)C)N=C(c2ccc(OCCCO)cc2)O[C@@H]1c1ccccc1CN=[N+]=[N-]	1.42	0.639	0.608	0.378 (inactive)	1.41	1.3	-0.504	0.35	-0.299	0.733	1.31	-1.74	0.254	1.38	0.282	0.45	0.147	2.04	1.29	0.312
O=C1C2C=CC(C(O)c3cc(C(F)(F)F)cc(C(F)(F)F)c3)N(n3cnnc3)C2C(=O)N1Cc1ccccc1 (stereo not given)	0.716	-0.0958	0.531	-0.27 (inactive)	-0.409	-0.261	-0.165	-0.103	-1.17	-0.301	1.11	-0.418	-0.63	0.538	-0.374	-0.0161	0.14	0.705	-0.133	-0.0735
C[N+](C)(C)CCCC[C@@H]1NC(=O)[C@H]2C[C@@H](C(=O)NCCCCCCNC(=O)CS)[C@@H](c3cccc(OCCO)c3)N2C1=O	0.726	-0.0575	0.861	-0.213 (inactive)	-0.85	-0.805	-1.06	-0.994	-0.602	-0.57	-1.51	-0.242	-1.55	-0.149	0.105	-0.202	-0.17	-0.175	-0.933	-1.06
O=C1c2ccccc2[C@](Cc2ccccc2I)(C(=O)NCCN2CCOCC2)[C@H](c2ccc(CO)cc2)N1C1CCCCC1	0.979	1.04	0.77	0.821 (inactive)	0.82	1.3	0.499	1.24	0.941	0.821	0.994	-2.48	0.804	1.13	0.315	0.0286	0.359	0.0308	0.494	1.83
